From ChEMBL document CHEMBL1961873, “Compounds: GSK PKIS; Assays: Nanosyn kinase panel” (2012) come the findings set out here.

Molecules are shown by their SMILES.

For test [1], the target named is RAC-alpha serine/threonine-protein kinase (Homo sapiens) (UniProt P31749). To be noted: at 0.1 µM.
The target is the same in test [2]. To be noted: at 1 µM.
Test [3] concerns the target RAC-beta serine/threonine-protein kinase (Homo sapiens) (UniProt P31751). To be noted: at 0.1 µM.
For test [4] the target is unchanged. To be noted: at 1 µM.
The target of test [5] is RAC-gamma serine/threonine-protein kinase (Homo sapiens) (UniProt Q9Y243). To be noted: at 0.1 µM.
Test [6] shares this target. To be noted: at 1 µM.
Test [7] has as its target G protein-coupled receptor kinase 6 (Homo sapiens) (UniProt P43250). To be noted: at 0.1 µM.
The target is the same in test [8]. To be noted: at 1 µM.
The target in test [9] is T1, Rhodopsin kinase GRK7 (Homo sapiens) (UniProt Q8WTQ7).
T1 sequence (whole entry): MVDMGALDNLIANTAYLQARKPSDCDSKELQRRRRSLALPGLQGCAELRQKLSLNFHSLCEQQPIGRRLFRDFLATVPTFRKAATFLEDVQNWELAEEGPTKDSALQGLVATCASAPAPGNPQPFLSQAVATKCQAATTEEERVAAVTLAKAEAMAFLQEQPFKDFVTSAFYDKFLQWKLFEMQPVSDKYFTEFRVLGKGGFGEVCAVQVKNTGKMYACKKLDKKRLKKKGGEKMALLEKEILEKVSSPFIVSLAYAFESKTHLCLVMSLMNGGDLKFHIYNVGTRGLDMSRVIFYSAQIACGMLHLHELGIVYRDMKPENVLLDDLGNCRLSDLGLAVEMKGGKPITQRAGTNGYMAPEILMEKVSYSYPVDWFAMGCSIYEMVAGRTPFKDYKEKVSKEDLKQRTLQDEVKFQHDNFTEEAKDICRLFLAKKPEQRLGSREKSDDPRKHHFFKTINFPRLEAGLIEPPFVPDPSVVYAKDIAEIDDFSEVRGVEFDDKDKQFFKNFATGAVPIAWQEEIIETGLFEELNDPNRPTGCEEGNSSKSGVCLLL
Particulars: at 0.1 µM.

Test [10] concerns the target T1, Rhodopsin kinase GRK7 (Homo sapiens). To be noted: at 1 µM.
Test [11] deals with Serine/threonine-protein kinase MRCK alpha (Homo sapiens) (UniProt Q5VT25). To be noted: at 0.1 µM.
Test [12] shares this target. To be noted: at 1 µM.
Test [13] addresses Serine/threonine-protein kinase MRCK beta (Homo sapiens) (UniProt Q9Y5S2). To be noted: at 0.1 µM.
Test [14] shares this target. To be noted: at 1 µM.
Test [15] addresses Ribosomal protein S6 kinase alpha-5 (Homo sapiens) (UniProt O75582). To be noted: at 0.1 µM.
Test [16] shares this target. To be noted: at 1 µM.
Test [17] has as its target Ribosomal protein S6 kinase alpha-4 (Homo sapiens) (UniProt O75676). To be noted: at 0.1 µM.
Test [18] shares this target. To be noted: at 1 µM.
Test [19] deals with Ribosomal protein S6 kinase beta-1 (Homo sapiens) (UniProt P23443). Particulars: at 0.1 µM.
Test [20] has the same target. Particulars: at 1 µM.

Chain of Serine/threonine-protein kinase MRCK beta (Homo sapiens) (Q9Y5S2 whole entry): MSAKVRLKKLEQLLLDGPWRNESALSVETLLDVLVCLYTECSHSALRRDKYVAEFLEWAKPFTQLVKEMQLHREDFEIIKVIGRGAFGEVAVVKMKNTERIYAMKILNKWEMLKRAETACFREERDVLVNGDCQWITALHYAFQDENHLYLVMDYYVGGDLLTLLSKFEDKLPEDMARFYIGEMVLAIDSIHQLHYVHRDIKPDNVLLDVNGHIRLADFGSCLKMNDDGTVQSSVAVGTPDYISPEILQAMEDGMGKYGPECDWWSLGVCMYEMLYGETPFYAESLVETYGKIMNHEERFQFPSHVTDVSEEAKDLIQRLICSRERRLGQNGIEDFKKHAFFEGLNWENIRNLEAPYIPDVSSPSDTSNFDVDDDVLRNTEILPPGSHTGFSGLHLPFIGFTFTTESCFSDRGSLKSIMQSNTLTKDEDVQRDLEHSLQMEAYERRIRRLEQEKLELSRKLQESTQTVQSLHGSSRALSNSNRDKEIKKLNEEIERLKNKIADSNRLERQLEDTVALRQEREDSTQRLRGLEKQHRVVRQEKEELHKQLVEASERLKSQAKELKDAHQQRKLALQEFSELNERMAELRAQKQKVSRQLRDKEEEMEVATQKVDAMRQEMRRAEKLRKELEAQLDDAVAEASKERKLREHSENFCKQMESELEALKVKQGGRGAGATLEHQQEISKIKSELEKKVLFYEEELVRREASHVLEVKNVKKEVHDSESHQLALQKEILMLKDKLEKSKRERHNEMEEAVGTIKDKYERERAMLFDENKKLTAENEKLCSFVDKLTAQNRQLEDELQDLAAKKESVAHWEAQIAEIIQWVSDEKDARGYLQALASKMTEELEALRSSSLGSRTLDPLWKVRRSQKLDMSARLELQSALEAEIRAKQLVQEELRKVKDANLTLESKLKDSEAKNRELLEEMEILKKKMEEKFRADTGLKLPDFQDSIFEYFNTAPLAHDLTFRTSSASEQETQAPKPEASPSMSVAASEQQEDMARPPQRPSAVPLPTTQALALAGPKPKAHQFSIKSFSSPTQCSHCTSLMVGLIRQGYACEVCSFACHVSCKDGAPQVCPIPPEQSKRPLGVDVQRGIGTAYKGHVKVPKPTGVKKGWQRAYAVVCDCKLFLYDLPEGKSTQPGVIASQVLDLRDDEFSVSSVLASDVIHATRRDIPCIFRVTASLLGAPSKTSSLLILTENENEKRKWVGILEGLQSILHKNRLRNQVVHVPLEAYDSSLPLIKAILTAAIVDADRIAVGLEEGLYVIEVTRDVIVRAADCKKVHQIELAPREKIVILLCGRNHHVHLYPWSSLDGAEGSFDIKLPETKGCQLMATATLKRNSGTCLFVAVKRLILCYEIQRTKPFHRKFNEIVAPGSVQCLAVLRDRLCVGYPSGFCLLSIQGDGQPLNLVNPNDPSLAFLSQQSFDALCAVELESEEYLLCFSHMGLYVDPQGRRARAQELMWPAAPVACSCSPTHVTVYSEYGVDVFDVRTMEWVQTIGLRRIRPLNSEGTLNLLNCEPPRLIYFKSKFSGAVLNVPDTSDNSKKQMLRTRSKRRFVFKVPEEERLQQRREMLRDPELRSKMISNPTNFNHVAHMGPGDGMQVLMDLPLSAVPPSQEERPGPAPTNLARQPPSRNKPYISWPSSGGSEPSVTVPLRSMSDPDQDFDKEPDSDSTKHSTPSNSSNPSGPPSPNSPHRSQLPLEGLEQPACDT
Chain of RAC-gamma serine/threonine-protein kinase (Homo sapiens) (Q9Y243 whole entry): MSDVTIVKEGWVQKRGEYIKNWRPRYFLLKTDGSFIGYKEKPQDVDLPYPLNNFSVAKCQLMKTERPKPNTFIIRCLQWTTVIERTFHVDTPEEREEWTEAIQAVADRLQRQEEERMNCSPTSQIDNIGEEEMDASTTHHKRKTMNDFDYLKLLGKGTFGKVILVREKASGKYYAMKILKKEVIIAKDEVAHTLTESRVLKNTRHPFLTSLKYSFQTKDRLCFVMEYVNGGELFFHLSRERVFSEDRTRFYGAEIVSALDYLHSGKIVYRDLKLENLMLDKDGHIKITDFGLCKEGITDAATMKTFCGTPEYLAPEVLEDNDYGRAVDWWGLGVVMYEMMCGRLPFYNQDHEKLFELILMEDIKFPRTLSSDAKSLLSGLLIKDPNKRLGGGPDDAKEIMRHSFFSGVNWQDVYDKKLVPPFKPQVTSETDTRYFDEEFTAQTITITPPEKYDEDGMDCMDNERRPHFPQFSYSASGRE
Chain of G protein-coupled receptor kinase 6 (Homo sapiens) (P43250 whole entry, looked up): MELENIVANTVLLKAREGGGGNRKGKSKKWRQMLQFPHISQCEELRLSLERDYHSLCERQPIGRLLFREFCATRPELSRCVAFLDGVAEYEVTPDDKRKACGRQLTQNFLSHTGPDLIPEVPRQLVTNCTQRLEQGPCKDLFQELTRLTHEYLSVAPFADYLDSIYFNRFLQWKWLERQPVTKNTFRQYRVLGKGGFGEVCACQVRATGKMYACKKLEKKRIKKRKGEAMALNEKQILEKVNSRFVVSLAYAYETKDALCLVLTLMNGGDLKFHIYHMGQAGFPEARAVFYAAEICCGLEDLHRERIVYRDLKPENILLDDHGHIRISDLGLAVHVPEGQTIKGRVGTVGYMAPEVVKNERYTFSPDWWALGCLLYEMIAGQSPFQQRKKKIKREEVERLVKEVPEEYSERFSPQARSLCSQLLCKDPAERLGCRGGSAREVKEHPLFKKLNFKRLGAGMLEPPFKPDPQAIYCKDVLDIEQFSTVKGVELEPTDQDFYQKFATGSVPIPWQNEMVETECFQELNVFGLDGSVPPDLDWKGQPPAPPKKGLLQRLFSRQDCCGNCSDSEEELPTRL
Chain of Ribosomal protein S6 kinase alpha-5 (Homo sapiens) (O75582 whole entry, looked up): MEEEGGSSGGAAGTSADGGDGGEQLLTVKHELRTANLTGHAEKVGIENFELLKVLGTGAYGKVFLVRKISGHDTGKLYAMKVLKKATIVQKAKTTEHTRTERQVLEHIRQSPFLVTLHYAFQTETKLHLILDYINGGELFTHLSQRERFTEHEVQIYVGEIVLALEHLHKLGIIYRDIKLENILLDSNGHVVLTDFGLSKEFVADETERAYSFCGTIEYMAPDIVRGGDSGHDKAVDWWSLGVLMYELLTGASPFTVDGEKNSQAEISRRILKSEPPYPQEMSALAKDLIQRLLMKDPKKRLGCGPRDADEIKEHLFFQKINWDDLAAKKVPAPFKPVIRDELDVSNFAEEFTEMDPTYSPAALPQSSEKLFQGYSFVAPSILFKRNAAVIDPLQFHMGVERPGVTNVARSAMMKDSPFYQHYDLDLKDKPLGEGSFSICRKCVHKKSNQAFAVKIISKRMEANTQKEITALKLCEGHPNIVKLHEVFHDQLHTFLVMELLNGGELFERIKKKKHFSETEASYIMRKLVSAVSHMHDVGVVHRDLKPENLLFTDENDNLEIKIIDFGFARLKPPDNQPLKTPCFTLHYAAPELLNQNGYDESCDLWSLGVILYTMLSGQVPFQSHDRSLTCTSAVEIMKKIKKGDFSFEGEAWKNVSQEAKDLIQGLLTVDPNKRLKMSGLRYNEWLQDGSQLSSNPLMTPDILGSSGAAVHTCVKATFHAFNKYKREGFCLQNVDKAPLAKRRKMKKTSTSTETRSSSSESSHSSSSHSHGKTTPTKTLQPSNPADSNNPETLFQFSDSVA
Chain of RAC-alpha serine/threonine-protein kinase (Homo sapiens) (P31749 whole entry): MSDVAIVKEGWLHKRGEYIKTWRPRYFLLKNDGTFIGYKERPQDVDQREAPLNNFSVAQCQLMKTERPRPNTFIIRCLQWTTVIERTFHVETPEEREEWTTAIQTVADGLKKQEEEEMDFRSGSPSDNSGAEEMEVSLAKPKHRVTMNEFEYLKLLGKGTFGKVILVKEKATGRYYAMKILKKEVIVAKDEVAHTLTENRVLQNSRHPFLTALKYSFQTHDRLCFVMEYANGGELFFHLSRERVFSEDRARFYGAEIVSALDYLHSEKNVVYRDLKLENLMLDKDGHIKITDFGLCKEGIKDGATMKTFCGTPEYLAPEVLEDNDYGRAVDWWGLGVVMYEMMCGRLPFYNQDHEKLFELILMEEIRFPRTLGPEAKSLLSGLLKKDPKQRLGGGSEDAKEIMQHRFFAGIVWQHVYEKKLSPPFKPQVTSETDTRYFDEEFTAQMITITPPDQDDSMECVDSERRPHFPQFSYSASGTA
Chain of Ribosomal protein S6 kinase alpha-4 (Homo sapiens) (O75676 whole entry, looked up): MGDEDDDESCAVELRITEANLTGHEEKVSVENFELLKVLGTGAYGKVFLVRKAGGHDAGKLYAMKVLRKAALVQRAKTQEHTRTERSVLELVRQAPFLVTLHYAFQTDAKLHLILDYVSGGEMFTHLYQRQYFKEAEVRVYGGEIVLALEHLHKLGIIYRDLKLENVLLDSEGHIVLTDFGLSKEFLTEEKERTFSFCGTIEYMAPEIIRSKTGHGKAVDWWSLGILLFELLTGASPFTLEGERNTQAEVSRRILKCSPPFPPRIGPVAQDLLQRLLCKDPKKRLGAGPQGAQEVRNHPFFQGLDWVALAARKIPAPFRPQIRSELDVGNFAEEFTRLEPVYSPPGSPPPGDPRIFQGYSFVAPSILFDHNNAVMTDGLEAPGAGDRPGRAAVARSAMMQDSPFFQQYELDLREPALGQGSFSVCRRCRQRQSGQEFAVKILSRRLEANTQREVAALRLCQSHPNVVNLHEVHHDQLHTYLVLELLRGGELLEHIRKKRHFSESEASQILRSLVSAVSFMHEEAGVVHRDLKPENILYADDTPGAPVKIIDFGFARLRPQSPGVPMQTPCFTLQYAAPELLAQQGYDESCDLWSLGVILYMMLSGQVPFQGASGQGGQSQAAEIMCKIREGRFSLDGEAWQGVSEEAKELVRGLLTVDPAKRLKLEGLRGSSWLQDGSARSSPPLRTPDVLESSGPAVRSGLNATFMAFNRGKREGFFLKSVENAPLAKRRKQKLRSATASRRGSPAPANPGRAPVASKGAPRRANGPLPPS

Turning to `CNC(=O)c1cccc(C#Cc2cncnc2Nc2ccc(OCc3cccc(F)c3)c(Cl)c2)c1`, the inhibition in test [1] is 0.17%; in test [2], -0.5%; in [3], 0%; in [4] it was 0.98%; in test [5], 0.81%; in [6] it was -1.1%. The inhibition is 0.71% in test [7]; 3.57% in test [8]; 1.29% in [9]; -1.25% in test [10]; -0.5% in [11]; 1.42% in [12]. The inhibition in test [13] is -0.81%; in [14], -3.2%; in test [15] it was -0.16%; in test [16], -0.2%; in test [17] it was 0.45%; in test [18], 1.97%. Moreover, the inhibition in test [19] came to 0.88%; in test [20], 0.77%.
With `COc1cc(/C=N/Nc2ncnc3[nH]ncc23)ccc1O`, the inhibition in test [1] is 0.87%; in test [2], 0.81%; in test [3], 1.01%; in [4], 0.76%; in test [5], 1.65%; in test [6] it was 0.92%. The inhibition in [7] stood at 4.89%; in test [8] it was 5.42%; in test [9], 2.24%; in test [10], 5.07%; in test [11], 0.11%; in test [12], 2.49%. Also, the inhibition in [13] is 0.6%; in [14] it was 1.83%; in [15] it was 4.13%; in test [16], 13.9%; in test [17] it was 2.93%; in test [18], 8.42%. The inhibition in test [19] is 3.45%; in [20] it was 21.4%.
Take `c1cc(-c2cnn3nc(N4CCOCC4)ccc23)nc(NC2CC2)n1`: the inhibition turned out to be 0.69% in [1]; 1.04% in test [2]; 3.2% in [3]; 2.75% in test [4]; 1.36% in test [5]; 1.78% in test [6]. Further, the inhibition in test [7] was 0.85%; in test [8] it was 1.72%; in test [9] it was 3.91%; in test [10], 6.6%; in [11] it was 0.21%; in test [12], -0.69%. Besides, the inhibition amounted to 0.92% in test [13]; 0.61% in test [14]; 3.83% in [15]; 3.75% in test [16]; 0.89% in test [17]; 6.24% in test [18]. Also, the inhibition in test [19] came out at 1.29%; in test [20] it was 3.7%.
Take `COc1cc(Nc2nccc(Nc3ccc4c(C)n[nH]c4c3)n2)cc(OC)c1OC`: the inhibition was determined as 0.02% in test [1]; 1.09% in test [2]; 0.52% in test [3]; 1.19% in test [4]; 0.72% in test [5]; 1.18% in [6]. The inhibition in test [7] is -0.47%; in test [8] it was -4.13%; in test [9] it was 1.14%; in test [10] it was -1.95%; in test [11] it was 1.61%; in test [12], -0.15%. The inhibition was 1.88% in [13]; 1.78% in test [14]; 3.58% in test [15]; 2.96% in test [16]; 1.54% in test [17]; 2.58% in test [18]. For the same molecule, the inhibition in [19] is 0.65%; in test [20], 1.09%.
Take `CN1CCC(n2cnc(-c3ccc(F)cc3)c2-c2ccnc(Nc3ccccc3)n2)CC1`: the inhibition turned out to be 0.23% in test [1]; 1.05% in [2]; 0.63% in test [3]; 0.8% in test [4]; 2.25% in test [5]; 5.43% in test [6]. In addition, the inhibition in test [7] is 2.34%; in test [8] it was 2.65%; in test [9], 2.84%; in test [10], 6.42%; in test [11], 0.81%; in test [12], 10.7%. Besides, the inhibition in [13] was found to be 1.12%; in [14], 2.04%; in test [15] it was 1.99%; in test [16], 3.4%; in [17], 1.72%; in [18] it was 3.56%. Also, the inhibition in test [19] came out at 0.19%; in [20], 1.05%.
With `COC(=O)Nc1nc2ccc(Oc3ccc(NC(=O)Nc4cccc(Cl)c4)cc3)cc2[nH]1`, the inhibition in [1] was -0.35%; in test [2] it was -0.4%; in [3], -0.4%; in [4] it was 0.5%; in test [5], -0.34%; in test [6] it was 1.86%. Further, the inhibition in [7] is -1.85%; in test [8] it was 0.02%; in test [9], 3.03%; in test [10], 16.8%; in [11] it was -2.43%; in [12] it was -0.92%. Moreover, the inhibition is -0.72% in [13]; -1.4% in test [14]; 0.39% in test [15]; -1.18% in test [16]; 0.82% in test [17]; -0.55% in test [18]. Besides, the inhibition in test [19] stood at 0.63%; in test [20] it was 0.82%.
Take `CCCN1CCC(c2ccc(Nc3nc(Nc4cc(F)ccc4C(N)=O)c4cc[nH]c4n3)c(OC)c2)CC1`: the inhibition in [1] is -0.31%; in test [2], 0.33%; in test [3], 2.13%; in test [4], 1.62%; in test [5], 1.85%; in test [6], 2.68%. The inhibition in test [7] was determined as 16.3%; in [8] it was 58.8%; in test [9], 11.6%; in test [10], 45%; in test [11] it was 2.45%; in test [12], 30.4%. The inhibition in test [13] was 1.71%; in [14], 23.3%; in test [15] it was 2.89%; in test [16], 8.65%; in test [17], 2.82%; in [18], 12%. The inhibition in test [19] came to 2.27%; in [20], 7.03%.
With `N#Cc1c(NC(=O)CN2CCOCC2)sc2c1CCCC2`, the inhibition is 1.2% in test [1]; 1.08% in [2]; 1.56% in [3]; 1% in test [4]; 1.61% in test [5]; 2.91% in [6]. The inhibition in test [7] was determined as 2.71%; in test [8] it was 4.14%; in test [9], 3.28%; in [10], 4.91%; in test [11], 0.22%; in test [12] it was 2.63%. The inhibition in test [13] was 0.43%; in test [14] it was 0.37%; in test [15] it was 3.16%; in [16] it was 3.12%; in test [17], 2.5%; in [18], 2%. Besides, the inhibition came out at 2.57% in test [19] and 1.13% in test [20].
Consider `COC(=O)Nc1nc2ccc(S(=O)(=O)c3ccc(NC(=O)Nc4cc(C(F)(F)F)ccc4F)cc3)cc2[nH]1`, for which the inhibition was found to be 1.04% in test [1]; 0.21% in test [2]; 1.6% in test [3]; 1.74% in [4]; 2.62% in [5]; 2.2% in test [6]. The inhibition in test [7] is -1.79%; in test [8], -0.49%; in test [9], 4.02%; in test [10], 1.96%; in [11], 0.58%; in test [12], -0.35%. Besides, the inhibition in test [13] was determined as 1.96%; in [14], 1.32%; in test [15] it was 2.41%; in test [16], 1.23%; in [17] it was 0.77%; in test [18], 4.31%. Moreover, the inhibition in [19] came to 2.42%; in [20] it was 0.71%.
Turning to `COc1ccc(-c2cc3c(N)ncnc3o2)cc1`, the inhibition in test [1] was -0.96%; in [2], -1.46%; in [3], -0.81%; in test [4], -0.64%; in [5], -1.06%; in test [6], 1.62%. Moreover, the inhibition in test [7] was -0.25%; in test [8], 0.98%; in test [9], 3.4%; in test [10], -1.5%; in test [11], 1.37%; in [12], -2.67%. The inhibition in test [13] was 1.33%; in [14], -0.07%; in test [15], -2.51%; in test [16] it was -3.04%; in test [17] it was -0.05%; in test [18], -0.35%. Moreover, the results for the inhibition in [19] and in test [20] were -0.5% and -0.54%, respectively.
Take `NS(=O)(=O)c1ccc(N/N=C2\C(=O)Nc3ccc4ncccc4c32)cc1`: the inhibition was 0.85% in test [1]; 0.69% in test [2]; 1.6% in test [3]; 2.48% in [4]; 1.36% in [5]; 2.03% in [6]. The inhibition was -2.97% in [7]; 15.8% in [8]; 4.91% in [9]; 19% in [10]; 1.68% in test [11]; 13.5% in test [12]. For the same molecule, the inhibition is 0.55% in [13]; 7.07% in test [14]; 5.1% in test [15]; 14.5% in [16]; 20.4% in [17]; 61.2% in [18]. Also, the inhibition was 2.37% in test [19] and 12.1% in [20].
On to `Nc1nc(-c2cccc(Cl)c2)c(-c2ccc3ncccc3n2)s1`, for which the inhibition was -0.22% in [1]; 0.39% in test [2]; 1.97% in test [3]; 2.05% in test [4]; 1.92% in test [5]; 0.68% in test [6]. The inhibition was 10.4% in test [7]; 15.4% in [8]; 7.84% in [9]; 13.8% in test [10]; -0.36% in [11]; 5.58% in [12]. For the same molecule, the inhibition in test [13] is -0.33%; in test [14], 0.87%; in test [15], 9.72%; in [16], 9.28%; in [17], 2.91%; in test [18], 3.45%. The results for the inhibition in test [19] and in [20] were 1.21% and 3.77%, respectively.
With `CC(=O)Nc1cccc(C#Cc2cncnc2Nc2ccc(OCc3cccc(F)c3)c(Cl)c2)c1`, the inhibition was 0.35% in [1]; 2.86% in [2]; 1.58% in test [3]; 1.24% in test [4]; 0.94% in test [5]; 1.39% in [6]. In addition, the inhibition in test [7] was 0.81%; in [8], -1.5%; in test [9] it was 3.04%; in [10], -3.08%; in test [11], 1.39%; in test [12], 0.82%. Further, the inhibition was 1.53% in test [13]; 1.93% in test [14]; -3.6% in test [15]; -3.85% in [16]; 1.16% in [17]; 2.5% in test [18]. Besides, the results for the inhibition in test [19] and in [20] were 2.04% and 2.07%, respectively.

A word on the inhibition: it is the relative decrease from the control value, in per cent.
